Sampled rows, rich in hits. Any-hit rate of the full collection: about 0.43%.
N370S GC mod = inhibitors or activators of N370S glucocerebrosidase for Gaucher disease; AID 2101; N370S GC spleen homogenate, 4MU-glucoside fluorescence; 0.092% of 330,000 active; Potency, µM (top dose mostly 59.4 µM), for inactives: at the top dose activity change, negative = inhibition, most hits filed as inhibitors; P04062;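 further: potency means the concentration at half of the fitted maximal effect; 0% = full enzyme activity and -100% = no enzyme basal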
GLA spleen mod = alpha-galactosidase A (human) modulation | 0.008% of 240,000 active | human spleen homogenate, 4MU-alpha-Gal fluorescence, 40 min | P06280 | Potency, µM (series often up to 80 µM), for inactives: at the highest dose activity change, negative = inhibition, hits mostly inhibitors | AID 2107;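 further: potency means the concentration at half of the fitted maximal effect; 0% = enzyme with vehicle and -100% = no enzyme basal signal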
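Human spleen homogenate (1 ug) as enzyme source, 4-methylumbelliferyl-alpha-D-galactopyranoside 1 mM final, citrate/phosphate pH 5.0 with 0.01% Tween-20. Compounds 40 min at 37C, NaOH/glycine stop; fluorescence Ex 365/Em 440, Hill-fit AC50.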
GAA inhib = blocks human lysosomal alpha-glucosidase. AID 1466. P10253. purified human GAA, 4-MU-alpha-glucoside fluorescence. Potency, µM (highest dose often 76.9 µM), inactives show at the top dose activity change, negative = inhibition, hits mostly inhibitors. 0.005% of 200,000 active;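 further: potency means the concentration at half of the fitted maximal effect; plate controls were uninhibited enzyme wells for no effect and no-enzyme background for full effect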
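AC50 values come from Hill fits of compound titrations (up to 77 uM) against 4 nM human enzyme. Substrate 4-methylumbelliferyl-alpha-D-pyranoside at 400 uM, pH 5.0 citrate buffer, 20 min room temperature; fluorescence Ex 365/Em 440 after alkaline stop.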
GLA inh pH 4.5 = blocks human alpha-galactosidase A at pH 4.5. purified enzyme, 4-MU-alpha-Gal fluorescence, pH 4.5. activity change, negative = inhibition, % at 105 µM. 230,000 tested, under 10 active;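 further: 0% = full activity with enzyme and -100% = basal without enzyme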
Target sequence (P06280 whole entry, looked up): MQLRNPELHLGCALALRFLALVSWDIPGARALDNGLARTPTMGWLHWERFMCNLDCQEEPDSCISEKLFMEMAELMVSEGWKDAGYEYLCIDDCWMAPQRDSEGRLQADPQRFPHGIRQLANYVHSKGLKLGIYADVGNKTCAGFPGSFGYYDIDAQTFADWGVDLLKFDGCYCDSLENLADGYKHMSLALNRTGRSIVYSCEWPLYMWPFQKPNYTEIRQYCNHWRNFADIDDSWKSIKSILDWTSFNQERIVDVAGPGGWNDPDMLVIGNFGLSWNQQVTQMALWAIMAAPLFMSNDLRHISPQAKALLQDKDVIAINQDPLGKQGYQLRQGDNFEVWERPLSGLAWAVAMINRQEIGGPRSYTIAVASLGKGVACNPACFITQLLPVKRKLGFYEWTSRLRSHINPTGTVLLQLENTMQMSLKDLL
GAA glycogen = alters human alpha-glucosidase cleavage of glycogen. recombinant GAA, glycogen substrate, Amplex Red glucose oxidase fluorescence. Potency, µM (doses to about 76.4 µM), for the others: top-dose activity change, negative = inhibition, usual class: inhibitors. 0.38% of 300,000 active. P10253;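 further: potency means the concentration at half of the fitted maximal effect; 0% = full enzyme reaction and -100% = no-enzyme basal signal; the screen sought inhibitors and activators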
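Recombinant enzyme (4 nM final) with compounds titrated up to 77 uM and bovine liver glycogen (30 ug) in citrate pH 5.0, 0.01% Tween-20, 37 C 40 min. Released glucose detected by Amplex Red/glucose oxidase (Ex 573/Em 610); AC50 from Hill fits.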
aGlu spleen mod = lysosomal alpha-glucosidase (human) modulation; human spleen homogenate, 4-MU-alpha-glucoside fluorescence; 0.006% of 240,000 active; Potency, µM (titrated, usually from 79.9 µM), without a hit: at the highest dose activity change, negative = inhibition, actives largely listed as inhibitors; P10253;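 further: potency means the concentration at half of the fitted maximal effect; 0% = enzyme with vehicle and -100% = no enzyme basal signal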
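Human spleen homogenate (1 ug) with 4-methylumbelliferyl-alpha-D-glucopyranoside (1 mM final) in 50 mM citrate/phosphate pH 5.0, 0.01% Tween-20; 40 min at 37 C. Stopped at pH 10; 4-MU fluorescence Ex 365/Em 440 nm; AC50 by Hill fit.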
The depositor's hits bear a star; ? = inconclusive; . = not tested or not shown; ! = a repeat was not active; [ ] = another dose, or the depositor's remark. The call rests on the fitted dose curve; in most records, active means well fitted curve in the direction sought with a large enough effect; inconclusive means small, poorly fitted or top-dose-only effect, or another doubt; inactive means no such curve, though single readings can be large; an effect the other way counts as inactive or inconclusive.

SMILES | N370S GC mod | GLA spleen mod | GAA inhib | GLA inh pH 4.5 | GAA glycogen | aGlu spleen mod
CSc1ccc(CNC(=O)C2CCCN(S(=O)(=O)N(C)c3ccc(F)cc3)C2)cc1 (centres undefined) | . | . | . | . | 8%[76.3 µM] | .
CN1CCN(c2nc(-c3cccs3)nc3ccccc23)CC1 | 6% | -1% | -5% | 9 | 7% | -3%
CCOC(=O)c1cc2oc(C(c3nnnn3C3CCCCC3)N3CCOCC3)cc2[nH]1 (centres undefined) | 13µM* | -10% | -4% | -8 | -2% | -16%
Cc1ccc(C(=S)N2CCN(Cc3ccccc3)CC2)cc1 | 13% | -4% | -3% | -8 | -3% | -2%
CCCc1ccc2oc(C(=O)NCCN3CCCC(O)C3)c(C)c2c1 (centres undefined) | 16µM* | . | . | . | . | .
Oc1ccc(/C=N/N2CCCCC2)c(O)c1 | -19% | . | . | . | 11µM* | .
O=[N+]([O-])c1cc2nc(O)c(O)nc2cc1[N+](=O)[O-] | 13µM* | -3% | . | -10 | . | -10%
Cc1cc(C)nc(SCC(=O)Nc2ccc(S(=O)(=O)Nc3ncccn3)cc2)n1 | 13% | -13% | 8% | -1 | 3.5µM* | -6%
Cc1c(N=Cc2nc3ccccc3n2C)c(=O)n(-c2ccccc2)n1C | 3% | 5% | 2% | -1 | 11µM* | -1%
COc1cc(NC(=O)c2cc(Cl)ccc2Cl)ccc1NC(=O)c1cc2ccccc2o1 | . | . | . | . | 14%[76.3 µM] | .
COC(=O)Cn1cnc2c(nnn2-c2ccc(F)cc2)c1=O | 4% | . | . | . | 15%[76.3 µM] | .
CC(=O)N1CCC2(CC1)CCN(c1ccc(-c3ccccc3)cc1)CC2 | 3% | 8% | . | . | . | 2%
COc1ccc([C@]23Cc4cc(OC)c(OC)cc4C(O2)C2=C(CCCC2=O)O3)cc1 | 5%[12.8 µM] | . | . | . | 8%[15.3 µM] | .
CCOC(=O)NC1(NC2CCCCC2)Oc2ccccc2O1 | 5% | 3% | 3% | 5 | 8.9µM* | 3%
CCCN1C(=O)C(NC(=O)c2ccccc2OC)(C(F)(F)F)C(C(=O)OC)=C1C (centres undefined) | . | . | . | . | 11%[76.3 µM] | .
C(C#CCCCCCCCCC[n+]1ccccc1)#CCCCCCCCCC[n+]1ccccc1 | 11µM* | . | . | . | . | .
CC(=O)/C(=N/Nc1ccccc1C)N1CCOCC1 | -1% | 9% | -4% | -27 | 13µM* | -3%
Nc1ccc(N2CCOCC2)c2nonc12 | -7% | 1% | 1% | 2 | 7µM* | -10%
CCc1c(C)c(C#N)c2nc3ccccc3n2c1Nc1c(C)n(C)n(-c2ccccc2)c1=O | 10% | 0% | 4% | -6 | 25µM* | 3%
O=c1c(O)cccc2cc(O)c(O)c(O)c12 | -4% | 3% | -8% | -9 | 14µM* | -2%
Cc1ccc(-c2nnc3c4ccccc4c(C)nn23)cc1S(=O)(=O)N1CCN(CCO)CC1 | 16µM* | 3% | -4% | 7 | 4% | -10%
Cc1cc(C)cc(N(CC(=O)Nc2ccc(Br)cc2)S(=O)(=O)c2c(C)[nH]c(=O)[nH]c2=O)c1 | 1.6µM* | . | . | . | . | .
NCCCC[C@H](NC(=O)[C@@H]1CCCN1C(=O)[C@H](CO)NC(=O)[C@H](CC(=O)O)NC(=O)CNC(=O)[C@H](CCCN=C(N)N)NC(=O)CN)C(=O)O | -7% | -4% | . | . | . | -14%
O=C1CC(N2CCN(c3ccc(O)cc3)CC2)C(=O)N1Cc1cccs1 (centres undefined) | -6% | 9% | -3% | -2 | 6.3µM* | -11%
C=C(C)/C=N/NC(=S)Nc1ccc(S(=O)(=O)N2CCOCC2)cc1 | -7% | 3% | . | -2 | 25µM* | 12%
SMILES | N370S GC mod | GLA spleen mod | GAA inhib | GLA inh pH 4.5 | GAA glycogen | aGlu spleen mod
O=C1CC(N2CCN(c3ccccc3O)CC2)C(=O)N1Cc1ccccc1 (centres undefined) | 9% | -4% | -2% | 0 | 3.1µM* | -4%
C#CCOCCOCCOCCNc1nc(N2CCN(C(=O)CCCCCCCCCCNC(=O)Cn3cc(C[C@@H](C)O)nn3)CC2)nc(N2CCN(C(=O)CCCCCCCCCCNC(=O)[C@H](CCCN=C(N)N)n3cc(C[C@@H](C)CC)nn3)CC2)n1 | 2.8µM* | . | . | . | . | .
C#CCOCCOCCOCCNc1nc(N2CCOCC2)nc(N2CCN(C(=O)CCCCCCCCCCNC(=O)[C@@H]([C@H](C)CC)n3cc(CCCCCN)nn3)CC2)n1 | -29% | . | . | . | . | .
COC(=O)c1cc(NS(=O)(=O)c2cccc(Cl)c2)ccc1N1CCOCC1 | 2% | 9% | . | -4 | 2% | 10%
COc1ccc(C2NC3=C(CCCC3)C(C#N)(C#N)C2(C#N)C#N)cc1 (centres undefined) | -10% | -1% | -11% | -5 | -27% | -7%
OCC1CCCN(C(=S)Nc2ccc(Nc3ccccc3)cc2)C1 (centres undefined) | -6% | 2% | -12% | 3 | 25µM* | -8%
C/C(CC(=O)Nc1ccc(Cl)cc1Cl)=N\NC(=O)c1ccncc1 | 15% | 0% | . | -11 | -23% | 2%
CCOC(=O)c1oc2c(O)c(O)ccc2c(=O)c1-c1nncn1-c1ccccc1 | -7% | 0% | -12% | -8 | 35µM* | -6%
O=C1CC(Nc2ccc(N3CCOCC3)cc2)C(=O)N1c1ccccc1F (centres undefined) | -4% | 1% | 0% | -9 | 25µM* | 0%
CCN(CC)S(=O)(=O)c1cc([N+](=O)[O-])ccc1NNC(=O)Nc1ccccc1OC | 2% | -1% | 6% | -4 | 22µM* | -3%
CN1C/C(=C/c2ccc(B(O)O)cc2)C(=O)/C(=C/c2ccc(B(O)O)cc2)C1 | 0% | -3% | . | . | . | 4%
COc1cc(/C=N/N2C(=O)CSC2=S)ccc1O | -23% | 0% | 1% | -1 | 32µM* | 1%
CCc1ccc2nc(N(CCN(CC)CC)C(=O)c3ccco3)sc2c1 | . | . | . | . | 15%[76.3 µM] | .
Cc1cccn2c(Nc3ccccc3)c(-c3ccc(N4CCOCC4)cc3)nc12 | . | . | . | . | 4µM* | .
Cc1ccc(NC(=O)CCCc2nnc3n(C)c(=O)c4sccc4n23)cc1C | . | . | . | . | -4%[76.3 µM] | .
Brc1ccc(C=Nc2ccc(Nc3ccccc3)cc2)s1 | -4% | 1% | 2% | 19 | 8.9µM* | -11%
Fc1ccc(Nc2nc3ccccc3c3nncn23)c(Cl)c1 | . | . | . | . | 13%[76.3 µM] | .
Cc1ccc(S(=O)(=O)N/N=C/c2ccc(O)cc2O)cc1[N+](=O)[O-] | 8% | 6% | . | 2 | 25µM* | -1%
CCOc1ccc(CN(CCc2ccc3c(c2)OCO3)Cc2cc(OC)cc(OC)c2)cc1 | . | . | . | . | 7%[76.3 µM] | .
Cc1c(CNCc2ccc(Cl)cc2)c(C(=O)O)c(C)n1Cc1ccc(F)cc1 | . | . | . | . | -13%[76.3 µM] | .
COc1ccccc1N/N=C/c1c(CO)cnc(C)c1O | -9% | 19% | 5% | 0 | 3.2µM* | 11%

Screening data from PubChem BioAssay.
